The values that follow come from PubChem BioAssay (NCI).

Among the test systems are NCI-H23 lung; NCI-H226 lung; NCI-H322M lung; HOP-62 NSCLC; NCI-H460 lung; HOP-92 NSCLC; NCI-H522 lung; A549/ATCC NSCLC; 786-0 renal; COLO 205 colon.
Test in all cases: NCI-60 one-dose screen, 48 h (100 = growth as untreated, 0 = no growth, -100 = all killed)
Common to all, as to conditions: 10 µM unless noted

This is part of a sample that, as a whole, favours compounds with a hit. Of some 83,000 tested, about 20% had one in any assay.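 Single-concentration screen, 48 h exposure, 96-well plates. Endpoint: percent growth. Below 10 = active.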 A number with no mark means an inactive call. The source made the active and inactive calls.

On to `C=C(C)C1CCC2(C(=O)O)CCC3(C)C(CCC4C5(C)CCC(OC(=O)NCc6ccccc6)C(C)(C)C5CCC43C)C12` (stereo not given), for which the growth is 32.3% with NCI-H23 lung; 44.8% in the assay on NCI-H226 lung; 59.3% with NCI-H322M lung; 48.4% in the assay on HOP-62 NSCLC; 29.4% in the assay on NCI-H460 lung; -4.47% (active) in the assay with HOP-92 NSCLC. The growth was -6.51% (active) in the assay on NCI-H522 lung, 26.7% in the assay with A549/ATCC NSCLC, 44.8% in the assay on 786-0 renal and 13.7% with COLO 205 colon.
For `CC1(C)CC(=O)c2c(ccc(C(=O)C[C@@H](N)CO)c2N)O1`, the growth with NCI-H23 lung is 45.9%; with NCI-H226 lung it was 27.5%; in the assay with NCI-H322M lung it was 5.96% (active); in the assay on HOP-62 NSCLC, 2.01% (active); with NCI-H460 lung it was 4.1% (active); with HOP-92 NSCLC it was 82.7%. Further, the growth in the assay on NCI-H522 lung was 20.1%; with A549/ATCC NSCLC, 15.3%; with 786-0 renal, 66.7%; with COLO 205 colon, 17.9%.
Turning to `c1ccc(-c2n[nH]c(-c3ccccn3)n2)nc1`, the growth is 102% in the assay on NCI-H23 lung; 118% in the assay on NCI-H226 lung; 121% in the assay with NCI-H322M lung; 104% in the assay with HOP-62 NSCLC; 106% in the assay with NCI-H460 lung; 94% in the assay on HOP-92 NSCLC. The growth is 96.8% with NCI-H522 lung, 105% with A549/ATCC NSCLC, 97% with 786-0 renal and 143% in the assay on COLO 205 colon.
As to `CCC(Br)(CC)C(=O)c1ccc(OCC(=O)O)c(Cl)c1Cl`, the growth in the assay on NCI-H23 lung is 103%; with NCI-H226 lung it was 87.4%; with NCI-H322M lung, 112%; in the assay with HOP-62 NSCLC it was 119%; in the assay on NCI-H460 lung it was 96%; with HOP-92 NSCLC it was 102%. Moreover, the growth with NCI-H522 lung was 82.1%; with A549/ATCC NSCLC, 91.5%; with 786-0 renal it was 117%; in the assay on COLO 205 colon, 108%.
Consider `CN(C)c1cc(NN=C(c2ccc(O)cc2)c2ccc(O)cc2)c([N+](=O)[O-])cc1[N+](=O)[O-]`, for which the growth with NCI-H23 lung was 41%; in the assay on NCI-H226 lung, 98.7%; with NCI-H322M lung it was 117%; with HOP-62 NSCLC it was 58%; in the assay with NCI-H460 lung, 30.4%; with HOP-92 NSCLC it was 73%. Besides, the growth with NCI-H522 lung was 1.73% (active); with A549/ATCC NSCLC, 13.2%; in the assay with 786-0 renal, 16.7%; in the assay with COLO 205 colon, 89.5%.
Consider `COc1ccc(C(=O)CSc2nnc(-c3cc(-c4ccccc4)nc4ccccc34)o2)cc1`, for which the growth is 109% in the assay with NCI-H23 lung; 106% in the assay with NCI-H226 lung; 99.7% in the assay with NCI-H322M lung; 97.5% in the assay on HOP-62 NSCLC; 106% in the assay with NCI-H460 lung; 113% in the assay with HOP-92 NSCLC. Moreover, the growth is 102% in the assay on NCI-H522 lung, 98% in the assay on A549/ATCC NSCLC, 106% with 786-0 renal and 122% in the assay with COLO 205 colon.
`Cc1ccc2c(n1)C(=O)C(Cl)=C(Nc1ccc(N3CCN(C)CC3)cc1)C2=O`: the growth in the assay with NCI-H23 lung is 16.7%; with NCI-H226 lung, 105%; in the assay with NCI-H322M lung, 97.3%; in the assay with HOP-62 NSCLC, 63.7%; in the assay with NCI-H460 lung, 97.2%; in the assay on HOP-92 NSCLC, -86.3% (active). Moreover, the growth is -63.8% (active) in the assay on NCI-H522 lung, 97.6% in the assay on A549/ATCC NSCLC, 52.2% in the assay on 786-0 renal and 82.5% in the assay with COLO 205 colon.
For `Cc1cccc(C[C@H](NC(=O)Nc2ccc(C)cc2F)C(=O)N[C@@H]2C(=O)N3C[C@H](O)C[C@H]3C(=O)N3CCN(C)C[C@H]3C(=O)N[C@@H](C)C(=O)N3C[C@H](C)C[C@H]3C(=O)O[C@H]2C)c1`, the growth in the assay on NCI-H23 lung is 38.1%; in the assay with NCI-H226 lung it was 53.9%; in the assay on NCI-H322M lung it was 73.3%; in the assay on HOP-62 NSCLC, 57.9%; in the assay with NCI-H460 lung, 42.5%; in the assay with HOP-92 NSCLC it was 38.9%. The growth was 38% in the assay on NCI-H522 lung, 43.5% with A549/ATCC NSCLC, 84.2% in the assay with 786-0 renal and 12.4% in the assay on COLO 205 colon.
As for `CCOC(=O)COc1c(C)cc(SSc2cc(C)c(OCC(=O)OCC)c(C)c2)cc1C`, the growth was 103% in the assay on NCI-H23 lung; 111% in the assay with NCI-H226 lung; 105% with NCI-H322M lung; 109% in the assay with HOP-62 NSCLC; 102% in the assay on NCI-H460 lung; 76.8% in the assay with HOP-92 NSCLC. The growth in the assay with NCI-H522 lung was 73.8%; in the assay on A549/ATCC NSCLC, 80.2%; in the assay with 786-0 renal, 114%; in the assay with COLO 205 colon it was 111%.
Turning to `COc1ccc(OC)c([N+](=O)[O-])c1C(=O)CNC(C)=O`, the growth was 105% in the assay with NCI-H23 lung; 101% in the assay on NCI-H226 lung; 105% in the assay on NCI-H322M lung; 105% with HOP-62 NSCLC; 107% with NCI-H460 lung; 89.9% with HOP-92 NSCLC. In addition, the growth in the assay with NCI-H522 lung is 95.7%; in the assay on A549/ATCC NSCLC, 100%; in the assay on 786-0 renal, 103%; with COLO 205 colon, 114%.
With `C#CCOc1ccc(C2=NN(CC3CC3)C3N=C(Cl)c4ncn(CC5CC5)c4N23)cc1OCC#C` (stereo not given), the growth was 85.7% in the assay with NCI-H23 lung; 76.4% with NCI-H226 lung; 76.1% with NCI-H322M lung; 83.8% in the assay on HOP-62 NSCLC; 69.6% in the assay on NCI-H460 lung; 61.7% in the assay on HOP-92 NSCLC. Also, the growth in the assay with NCI-H522 lung was 60.6%; in the assay on A549/ATCC NSCLC, 71.4%; in the assay on 786-0 renal it was 93.6%; in the assay with COLO 205 colon, 78.9%.
Consider `Cc1cc(-c2ccc(N=Nc3c(S(=O)(=O)O)cc4cc(S(=O)(=O)O)cc(N)c4c3O)c(C)c2)ccc1N=Nc1cc(S(=O)(=O)O)c2ccccc2c1O`, for which the growth in the assay on NCI-H23 lung was 92.2%; in the assay on NCI-H226 lung it was 90%; with NCI-H322M lung it was 86.5%; in the assay on HOP-62 NSCLC it was 93.8%; with NCI-H460 lung, 107%; in the assay with HOP-92 NSCLC, 89.6%. Besides, the growth is 101% with NCI-H522 lung, 97.2% in the assay with A549/ATCC NSCLC, 104% in the assay on 786-0 renal and 110% in the assay on COLO 205 colon.
Turning to `N#C/C(C(=O)c1ccccc1)=C1/C(=O)Nc2ccccc21`, the growth in the assay on NCI-H23 lung was 102%; in the assay on NCI-H226 lung it was 104%; in the assay with NCI-H322M lung, 100%; in the assay on HOP-62 NSCLC it was 86.3%; in the assay with NCI-H460 lung it was 106%; in the assay with HOP-92 NSCLC it was 105%. In addition, the growth in the assay on NCI-H522 lung was 97.6%; with A549/ATCC NSCLC, 106%; in the assay with 786-0 renal, 6.59% (active); in the assay on COLO 205 colon it was 105%.
